Screening data from PubChem.
Compounds with a hit are over-represented: about 3.2% of the library has one in this group of screens.
PrPC surface inh = inhibitors of human cell surface prion protein PrPC, primary screen, cell-based, TR-FRET | Major prion protein (Homo sapiens), P04156 | TR-FRET read-out | inhibition, % at 13.8 µM | 370,000 compounds, 0.43% hits | AID 720596, 2013; in the data active = inhibition above about 24%; also: 0% = median of the test wells and 100% = reference compound wells
Y pestis TopoI = Yersinia pestis topoisomerase I inhibitors, primary screen, biochemical, cleavage product accumulation, plate reader, single point; DNA topoisomerase I (Yersinia pestis CO92); Y. pestis Topo-I cleavage product accumulation; activity, % at 10 µM; 360,000 compounds, 0.064% hits; AID 504884, 2011; in the data active = activity above about 50%, passing the limit was not always enough
TcdB GH inh = TcdB glycohydrolase inhibitors, primary screen, biochemical, single point, plate reader | Toxin B (Clostridioides difficile), P18177 | TcdB glycohydrolase enzymatic assay | inhibition, % at 9.99 µM | 350,000 compounds, 0.24% hits | AID 652162, 2013; in the data active = inhibition above about 10%
GDH-TPI counter = GDH-TPI coupling enzyme inhibitors, primary screen, artefact control for M. tuberculosis FBA inhibitor project, biochemical, absorbance, full deck; inhibition, % at 4.8 µM; 360,000 compounds, 1.2% hits; GDH-TPI coupled enzyme counterscreen, NADH absorbance; AID 588335, 2011; in the data active = inhibition above about 30%;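 also: 0% = DMSO wells and 100% = wells lacking the enzyme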
FBA Mtb inh = Mtb FBA enzyme inhibitors, primary screen, biochemical, fluorescence, strain H37Rv. 360,000 compounds, 2.3% hits. inhibition, % at 1 µM. Fructose-bisphosphate aldolase (Mycobacterium tuberculosis (strain ATCC 25618 / H37Rv)), …. purified M. tuberculosis FBA, fluorescence read-out; in the data active = inhibition above about 27%;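 also: 0% = vehicle and 100% = reference inhibitor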
* = called active by the depositor.

COc1ccc(CCNC(=O)COc2cc(C)cc3oc(=O)cc(C)c23)cc1 was read as PrPC surface inh 1, Y pestis TopoI 0, TcdB GH inh 2, GDH-TPI counter 6 and FBA Mtb inh 3.
For CN(C(=O)COC(=O)CNC(=O)c1ccccc1Cl)c1ccccc1 the results were PrPC surface inh 5, Y pestis TopoI 0, TcdB GH inh 15*, GDH-TPI counter 6 and FBA Mtb inh 0.
For Cc1c(NCc2ccncc2)cccc1C(=O)O the results were PrPC surface inh 9, Y pestis TopoI 1, TcdB GH inh 0, GDH-TPI counter 2 and FBA Mtb inh 3.
For O=C(C[C@H]1CC[C@@H]2[C@H](COC[C@H](O)CN2Cc2ccc(Oc3ccccc3)cc2)O1)N1CCOCC1 the results were TcdB GH inh 0.
For O=C(C[C@@H]1C[C@H]2c3cc(NC(=O)C4CCOCC4)ccc3O[C@H]2[C@H](CO)O1)NCc1ccccn1 the results were TcdB GH inh -3.
Screening COc1ccc(-c2ccc3c(c2)[C@@H]2[C@@H](CCN2C(=O)C2CC2)[C@H](CO)N3C)cc1 returned TcdB GH inh 13*.
`CC(C)(C)c1ccc(C2=CC(c3ccccc3F)n3ncnc3N2)cc1` (stereo unspecified) gave PrPC surface inh -2, Y pestis TopoI 16, TcdB GH inh 1, GDH-TPI counter -2 and FBA Mtb inh 14.
NC(=S)N/N=C/c1ccccc1O was read as PrPC surface inh -7, Y pestis TopoI 1, TcdB GH inh -8, GDH-TPI counter 15 and FBA Mtb inh 5.
`Cc1noc(C)c1NC(=O)NCC[C@H]1CC[C@H](NC(=O)Nc2cccc(F)c2)[C@H](CO)O1` gave TcdB GH inh 0.
`COc1ccccc1-c1nc(C#N)c(N2CCN(Cc3ccccc3)CC2)o1` gave PrPC surface inh 7, Y pestis TopoI 31, GDH-TPI counter 14 and FBA Mtb inh 18.
O=C(NCC[C@H]1CC[C@@H](NC(=O)c2cccnc2)[C@H](CO)O1)Nc1ccc(F)cc1 was read as TcdB GH inh -1.
COc1cc(-c2nc3ccc(N4CCN(C)CC4)cc3[nH]2)cc(OC)c1OC was read as PrPC surface inh -4, Y pestis TopoI -9, TcdB GH inh 2, GDH-TPI counter 11 and FBA Mtb inh active.
For CN(C)c1ccc(/C=N/NC(=O)c2ccc(Cl)cc2)cc1 the results were PrPC surface inh 9, Y pestis TopoI 13, TcdB GH inh 1, GDH-TPI counter 31* and FBA Mtb inh 1.
`C=CCN1Cc2ccccc2[C@H]2OC(c3ccc(OCCCO)cc3)=N[C@@]2(CCC(=O)OC(C)(C)C)C1=O` gave TcdB GH inh -1.
`C[C@@H]1CN([C@H](C)CO)C(=O)c2cc(-c3ccccc3)cnc2O[C@@H]1CN(C)C(=O)C1CCCCC1` gave TcdB GH inh -1.
CCOc1ccc(NC(=O)c2ccc3[nH]c(=O)c(=O)[nH]c3c2)cc1 was read as PrPC surface inh -4, Y pestis TopoI -10, TcdB GH inh 2, GDH-TPI counter 32* and FBA Mtb inh 3.
Screening COc1cccc(/C=N/NC(=O)c2ccc(-c3ccccc3)cc2)c1O returned PrPC surface inh 8, Y pestis TopoI 1, GDH-TPI counter 11 and FBA Mtb inh -1.
For O=C(C[C@H]1CC[C@H]2[C@@H](COC[C@H](O)CN2Cc2cc(F)ccc2F)O1)NCc1ccc(F)cc1 the results were TcdB GH inh 1.
Screening C=CCSc1nsc(NC(=O)Nc2ccc(F)cc2)n1 returned PrPC surface inh 37*, Y pestis TopoI -4, TcdB GH inh 0, GDH-TPI counter 2 and FBA Mtb inh -2.
CC(=O)Nc1ccc(Oc2nc(-c3ccccn3)nc3ccccc23)cc1 was read as PrPC surface inh -10, Y pestis TopoI -1, TcdB GH inh 28*, GDH-TPI counter -1 and FBA Mtb inh 2.
`C/C(=N\NC(=O)c1cccc(S(=O)(=O)N2CCOCC2)c1)c1ccc(C)cc1` gave PrPC surface inh -10, Y pestis TopoI -7, TcdB GH inh -6, GDH-TPI counter -8 and FBA Mtb inh -1.
Screening O=C(C[C@@H]1CC[C@H]2[C@@H](COC[C@@H](O)CN2C(=O)Nc2ccccc2)O1)NC1Cc2ccccc2C1 returned TcdB GH inh -1.
Screening Cc1ccc(S(=O)(=O)N(C)C[C@@H]2Oc3ccc(NC(=O)Cc4ccccc4)cc3CC(=O)N([C@@H](C)CO)C[C@H]2C)cc1 returned TcdB GH inh -7.
For CCn1c(=N)c(C(=O)NC)cc2c(=O)n3cccc(C)c3nc21 the results were PrPC surface inh -34, Y pestis TopoI 2, GDH-TPI counter 11 and FBA Mtb inh active.
Screening CCCNC(=O)N1[C@@H]2Cn3c(ccc(-c4cccc(OC)c4)c3=O)[C@H]1[C@@H](C(=O)NC1CCC1)[C@@H]2CO returned TcdB GH inh 0.
Cc1[nH]c(C(=O)N/N=C/c2ccc(C(=O)O)cc2)c(C)c1C(=O)N/N=C/c1ccc(C(=O)O)cc1 was read as PrPC surface inh -3, Y pestis TopoI -5, GDH-TPI counter 74* and FBA Mtb inh -1.
`CCC1(C)Cc2ccccc2-c2nc[nH]c(=O)c21` (stereo unspecified) gave PrPC surface inh 4, Y pestis TopoI 4, TcdB GH inh 1, GDH-TPI counter 0 and FBA Mtb inh -1.
For N#Cc1ccc(-c2nc3ccc(Br)cn3c2Cc2ccccc2C(F)(F)F)cc1 the results were PrPC surface inh 23, TcdB GH inh 0 and FBA Mtb inh 1.
For O=C(c1ccccc1)c1ccc(N2CCOCC2)cc1 the results were PrPC surface inh 8, Y pestis TopoI -6, TcdB GH inh -6, GDH-TPI counter 38* and FBA Mtb inh 3.
`S=c1[nH]c(-c2ccccc2)cs1` gave PrPC surface inh -3, Y pestis TopoI -3, TcdB GH inh 17*, GDH-TPI counter 3 and FBA Mtb inh -1.
`Nc1nn(-c2ccccc2)c(N)c1N=Nc1ccccc1` gave PrPC surface inh -35, Y pestis TopoI -2, GDH-TPI counter 34* and FBA Mtb inh -1.
COc1ccc(-c2ccc3c(c2)[C@H]2[C@H](CCN2C(=O)Cc2cccnc2)[C@@H](CO)N3C)cc1 was read as TcdB GH inh 11*.
For Cc1csc(=NC(=O)c2ccccc2)n1Cc1ccco1 the results were PrPC surface inh 2, Y pestis TopoI 20, TcdB GH inh 0, GDH-TPI counter 11 and FBA Mtb inh -5.
